Rows were chosen to be rich in hits. Some 11% of all compounds tested hit in one or more screens of this group.
OTUD3 inh: inhibitors of human OTUD3 deubiquitinase; purified OTUD3, Ub-rhodamine fluorescence, 2 h; inhibition, % at 25 µM; 47,000 compounds, 0.7% hits
Target sequence (Q5T2D3 whole entry, looked up): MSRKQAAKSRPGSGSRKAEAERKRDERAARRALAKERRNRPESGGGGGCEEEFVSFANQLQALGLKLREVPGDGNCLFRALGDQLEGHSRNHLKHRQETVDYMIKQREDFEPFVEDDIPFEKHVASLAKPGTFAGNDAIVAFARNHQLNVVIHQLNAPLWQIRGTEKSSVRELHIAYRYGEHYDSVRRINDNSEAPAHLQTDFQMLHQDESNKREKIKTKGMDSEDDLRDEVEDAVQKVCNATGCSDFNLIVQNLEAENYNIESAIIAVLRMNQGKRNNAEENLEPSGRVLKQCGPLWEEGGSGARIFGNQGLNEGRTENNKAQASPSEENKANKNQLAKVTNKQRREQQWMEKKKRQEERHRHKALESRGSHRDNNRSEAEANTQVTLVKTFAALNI
USP17 block: blocks human USP17 ubiquitin-rhodamine cleavage; inhibition, % at 50 µM; 47,000 compounds, 6.5% hits; A8MUK1; purified USP17, Ub-rhodamine cleavage fluorescence, 3 h
USP30 inh: inhibitors of human USP30 deubiquitinase. Q70CQ3. purified USP30, Ub-rhodamine cleavage fluorescence. inhibition, % at 25 µM. 47,000 compounds, 5.3% hits. AID 1645860
USP28 block: inhibitors of human USP28 deubiquitinase; Q96RU2; purified USP28, Ub-rhodamine cleavage fluorescence, 30 min; inhibition, % at 25 µM; 47,000 compounds, 3% hits; AID 1645857
Each line names hits and unclear results; the compound was inactive in the other large screens. No stated cut-off is given here; in the data, active means inhibition above about 30%; inactive means the rest.

O=C(Nc1ccc(NS(=O)(=O)c2ccc3c4c(cccc24)CC3)cc1)c1ccccc1	USP17 block 50
COc1ccc(OC)c(N(CC(=O)NC2CCCCC2)C(=O)CCC(=O)Nc2ccccn2)c1	USP30 inh 30
COc1ccc(CCn2c(=O)n(C)c3ncncc32)cc1	none
COCCN1CCS(=O)(=O)c2c(Cl)c(F)nc(Oc3ccc(OC)cc3)c21	none
N#Cc1cnn2ccc(-c3ccc4c(c3)CCC4)nc12	USP17 block 33.7 (no result: USP30 inh, USP28 block)
Cc1ccc2[nH]c(=O)c(CN(CC3CCCO3)S(C)(=O)=O)cc2c1 (configuration not stated)	none
CCOC(=O)c1noc2nc(C)n(Cc3nc(-c4ccccc4Cl)oc3C)c(=O)c12	none (no result: USP17 block)
O=C1CC(c2ccco2)Cc2nc(N3CCc4ccccc4C3)ncc21 (configuration not stated)	USP17 block 44 (no result: USP30 inh, USP28 block)
C[C@@]12CCc3occc3C1CCC13CC(CCC12)[C@@](O)(CO)C3 (some centres not stated)	USP17 block 47, USP30 inh 32
CCn1c(=O)c(C(=O)Nc2ccc(Br)cc2)nc2ccccc21	USP17 block 34
O=C(Nc1cccc(F)c1)N1C[C@@H]2c3nccn3-c3ccccc3[C@@H]2C1	none
CC1OC1C(=O)[C@]1(O)[C@H](C)[C@@H](O)[C@@]23O[C@@]2([C@H](O)c2c(O)cccc2C3=O)[C@H]1O (some centres not stated)	USP17 block 73
O=C(c1csc2ccccc12)N1CCN(c2ccc(Cl)c(Cl)c2)CC1	USP30 inh 33
Cc1cc(NC(=O)COc2ccc(F)c(Cl)c2)no1	USP28 block 40
O=C1Cc2cc(S(=O)(=O)N3CCC([C@@H]4NC(=O)N[C@H]5OCCC[C@H]54)CC3)ccc2N1	none
COc1ccc(NC(=O)CSc2n[nH]c(C(C)C)n2)c(OC)c1	none
CCn1c(CCc2ccc(NC(=O)c3ccccn3)cc2)nc2ccccc21	none (no result: USP30 inh, USP28 block)
Cc1cc(-c2noc(COc3ccc(C#N)cc3)n2)c2ccccc2n1	none
Cc1ccc2c(c1)OCC(=O)N2Cc1nc(-c2ccccc2)no1	USP17 block 45
c1cncc(-c2cnc3sc(NCC4CC4)nn23)c1	none
COc1ccc(CCNC(=O)c2ccc(Cn3c(=O)c4ccccc4n(CC(=O)N4CCC(C)CC4)c3=O)cc2)cc1OC	none
CCOc1ccc(-c2nc3c(cnn3-c3ccccc3)c(=O)[nH]2)cc1	USP17 block 37.2
COc1ccc(OCC(=O)Nc2cc(F)c3nc(N4CCOCC4)ccc3c2)cc1	none
CC(C)CCN1Cc2c(C(=O)Nc3ccccc3)ncn2-c2ccccc2S1(=O)=O	none
Cc1ccc(NC(=O)COc2ccccc2C#N)cc1	none
Cc1cccc(CNC(=O)Cn2cc(-c3nnc(C)o3)c3ccccc32)c1	none
COc1ccc2cc(CCNC(=O)C3(c4ccc(Cl)cc4)CCCC3)c(=O)[nH]c2c1	USP17 block 43
Cc1ccc(NC(=O)Cn2cnc3c(c(C)c(C)n3-c3ccccc3)c2=O)c(C)c1	none
CNC(=O)c1sc2nccnc2c1C1CCN(C(=O)c2ccccc2)CC1	none
Fc1cccc(-c2nnc3ccc(SCc4ccccn4)nn23)c1	USP30 inh 30.2
CN1[C@@H](CCC(=O)N2CCN(c3ccccn3)CC2)CNC(=O)[C@@H]2[C@H]1CCN2C1CCOCC1	USP30 inh 43.7, USP28 block 36.2
NC(=O)C1Cn2ccnc2C2(CCN(C(=O)C3CCC3)CC2)O1 (configuration not stated)	none
CC1CCN(Cc2nnc(-c3cn(CC(=O)NC4CCCCC4)c4ccccc34)o2)CC1	USP17 block 35.0, USP30 inh 59.8
O=C(Nc1cc(Cl)cc(Cl)c1)c1csnn1	USP17 block 58
Cc1ccc(NC(=O)Cn2c(-n3nc(C)cc3C)nc3c(c2=O)CCCC3)c(C)c1	USP17 block 59, USP30 inh 31
CC(C)CNC(=O)N1C[C@H]2C[C@H](C(=O)NCc3ccccc3)[C@@H](C1)O2	none
Cc1ccc(C(CC(=O)Nc2cccc(C)n2)N2Cc3ccccc3C2=O)cc1 (configuration not stated)	USP17 block 41
COc1ccc(Cn2c3c(c(=O)[nH]c2=O)CN(C2CCCCC2)CN3)cc1	USP17 block 43, USP30 inh 47
COc1ccc(-n2nc(C)c3c2NC(=O)CC3C(=O)c2ccc(Cl)s2)cc1 (configuration not stated)	none
COc1ccc(CCNC(=O)CN(c2cc(C)cc(C)c2)S(=O)(=O)c2c(C)noc2C)cc1OC	USP30 inh 47.4
Cc1ccc(NC(=O)N2CCN(C3=CC4=NC(C)CN4C=N3)CC2)c(C)c1 (configuration not stated)	USP30 inh 33.9
Cc1cc(C)cc(S(=O)(=O)N2CCN=C2N2CCCCC2)c1	none (no result: USP17 block)
O=C(OCC(=O)N1CCCc2ccccc21)c1ccc(O)cc1	none
CC(=O)c1ccc(OCc2csc(-c3ccc(F)cc3)n2)cc1	USP17 block 43, USP30 inh 37, USP28 block 30
COc1cc(NC(=O)CSc2nnc(-c3cc4ccccc4n3C)o2)cc(OC)c1	USP30 inh 49
CC(=O)N(C)CCc1noc(-c2cc3cc(C)ccc3[nH]2)n1	none
O=c1c2ccc(F)cc2ncn1Cc1csc(-c2ccccc2)n1	USP28 block 47
O=C(NCc1ccc(C(F)(F)F)cc1)C1CCN(c2nc3nc[nH]c(=O)c3s2)CC1	USP17 block 42.5
O=C(NCc1cccc(Cl)c1)c1ccc(-c2nnc(-c3ccccc3)o2)cc1	USP17 block 50.3
Cc1ccccc1C(=O)Nc1ccc(Cc2ccc(NC(=O)c3ccccc3C)c(O)c2)cc1O	USP17 block 55
Cc1ccc(S(=O)(=O)N2CCN(S(=O)(=O)N3CCCCCC3)CC2)cc1	USP30 inh 40
N#Cc1cccnc1N1CCN(C(=O)Nc2cccc3ccccc23)CC1	USP17 block 77
CCCCNC(=O)c1cc(=O)nc2sc(N3CCC(C)CC3)nn12	none (no result: USP30 inh, USP28 block)
O=C(Cc1ccccc1[N+](=O)[O-])Nc1cnn(Cc2ccc(F)cc2)c1	USP30 inh 31.7
Cn1c(C2CCN(C(=O)c3c(F)cccc3F)C2)nc2ccncc21 (configuration not stated)	none (no result: USP17 block)
Cn1c(N)c(C(=O)Cn2nnc(-c3ccccc3Cl)n2)c(=O)n(C)c1=O	none
COc1ccc(N2CCN(Cc3nc4c(c(=O)n(C)c(=O)n4C)n3CCN3CCOCC3)CC2)cc1	none
Cc1ccc(CNC(=O)Cn2c(=O)n(CCCC(=O)NCc3ccc(F)cc3)c(=O)c3ccccc32)cc1	USP17 block 33.4
O=C(Nc1ncc2c(n1)CC(c1ccco1)CC2=O)c1ccco1 (configuration not stated)	none
O=S1(=O)CCN2C(c3ccc(F)c(F)c3)=CSC2=N1	none
Cc1cc2nc(-c3ccc(SCc4ccccn4)nc3)[nH]c2cc1C	USP17 block 57
COc1cc2cc(CN(CCN3CCOCC3)C(=O)NC3CCCCC3)c(=O)[nH]c2cc1OC	none
Cc1ccc(F)cc1Nc1ncnc2sc3c(c12)CCC(C)C3 (configuration not stated)	none
CC(C)NC(=O)C1(Cc2ccc(-c3ccncc3)cc2)CCN(C(=O)c2ccncc2)CC1	none
